Common to all, as to experiment: NCI-60 one-dose screen, 48 h (100 = growth as untreated, 0 = no growth, -100 = all killed)
What all share (conditions): 10 µM unless noted

Assay [1] relates to DU-145 prostate.
Assay [2] deals with K-562 leukemia.
Assay [3] deals with MALME-3M melanoma.
The test system of assay [4] is MDA-MB-231 breast.
For assay [5], the system named is RXF 393 renal.
In assay [6] the test system is SF-268 CNS.
The test system of assay [7] is SF-295 CNS.
Assay [8] deals with SF-539 CNS.
For assay [9], the system named is UACC-257 melanoma.
Assay [10] concerns M14 melanoma.
Assay [11] relates to HCT-15 colon.
For assay [12], the system named is HT29 colon.
Assay [13] relates to SNB-19 CNS.
For assay [14], the system named is PC-3 prostate.
Assay [15] relates to SK-MEL-5 melanoma.
In assay [16] the test system is UACC-62 melanoma.
Assay [17] has as its system LOX IMVI melanoma.
In assay [18] the test system is SK-MEL-28 melanoma.
The subject of assay [19] is U251 CNS.

Structures are written as SMILES. About 83,000 compounds went through this panel and 20% of them were active in at least one assay; those are over-represented in the sample as a whole.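 Negative percent growth values reflect cell death: -40 means 40% of the cells present at the start died, and -100 means all died.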 A number with no mark means an inactive call. Active and inactive are the calls of the source. The calls were made as follows: active = growth percent below 10; inactive = the rest.

With `COC(=O)c1nc(-c2ccccc2)oc1S(=O)(=O)NCC(c1ccc(Cl)cc1)N1CCOCC1` (centres undefined), the growth in [1] is 78.2%; in assay [2] it was 13.4%; in [3], 76.9%; in [4], 75.8%; in assay [5] it was 83.6%; in [6], 77%. Moreover, the growth in assay [7] is 101%; in [8], 92.3%; in [9], 87.3%; in [10], 35%; in [11], 44.2%; in assay [12], 40%. In addition, the growth in assay [13] was 89.4%; in assay [14], 50%; in [15], 86.4%; in assay [16], 80.9%; in [17], 48.7%; in assay [18], 94.3%.
For `Cc1ccc(S(=O)(=O)c2nc(-c3ccccc3)oc2Sc2nc3ccccc3s2)cc1`, the growth was 100% in assay [1]; 42.9% in [2]; 66.4% in assay [3]; 75.3% in assay [4]; 77.3% in assay [5]; 58.3% in assay [6]. Further, the growth in assay [7] was 92.1%; in assay [8], 93.3%; in assay [9] it was 101%; in assay [10], 13.4%; in assay [11], 44.8%; in assay [12], 94.2%. The growth in [13] is 100%; in assay [19], 90.5%; in assay [14], 97.2%; in assay [15], 53.3%; in assay [16], 80.3%; in assay [17], 24.6%. Besides, the growth in assay [18] was 109%.
On to `CN1CCN(Cc2ccc(NC(=O)c3cncc(C#Cc4cnc(N)c5ncccc45)c3)cc2C(F)(F)F)CC1`, for which the growth is 18.1% in assay [1]; 13.9% in [2]; -73.5% (active) in assay [3]; -78.7% (active) in assay [4]; -83.9% (active) in assay [5]; -18.1% (active) in [6]. The growth in assay [7] was 31.2%; in assay [8], -87% (active); in assay [9] it was 17.1%; in assay [10], -87% (active); in assay [11], -30.2% (active); in [12] it was -50.2% (active). Also, the growth in assay [13] was 44.3%; in assay [19] it was -37.6% (active); in assay [14], 13.6%; in assay [15], -91.9% (active); in assay [16] it was 6.71% (active); in assay [17], -83.6% (active). Besides, the growth in assay [18] is -86.8% (active).
Turning to `COc1ccc(N2CCC(=S)NC2=S)cc1`, the growth in assay [1] is 108%; in assay [2] it was 100%; in assay [3], 101%; in assay [4], 103%; in assay [5] it was 119%; in assay [6] it was 94.2%. The growth in assay [7] was 101%; in assay [8], 99.9%; in [9], 102%; in assay [10] it was 109%; in assay [11] it was 101%; in assay [12], 104%. The growth was 94.5% in assay [13]; 101% in assay [19]; 107% in assay [14]; 98.2% in assay [15]; 90.3% in assay [16]; 95.3% in [17]. Also, the growth in assay [18] is 113%.
As for `O=C1NC(=O)/C(=C/c2c(-c3ccccc3)nc3sc(COc4ccccc4)nn23)S1`, the growth in assay [1] is 105%; in [2], 82.6%; in assay [3] it was 102%; in [4], 73.3%; in assay [5] it was 112%; in [6], 106%. The growth in assay [7] was 94.3%; in assay [8] it was 103%; in [9] it was 104%; in assay [10] it was 96.1%; in assay [11] it was 97.2%; in assay [12], 117%. Further, the growth is 95.6% in assay [13]; 96.7% in [19]; 111% in assay [14]; 97.9% in assay [15]; 90% in [16]; 57% in assay [17]. Besides, the growth in [18] is 110%.
`CS(=O)(=O)c1nnc(-c2ccccc2)s1`: the growth in assay [1] is 88%; in assay [2], 78.4%; in [3] it was 88.1%; in assay [4], 101%; in assay [5], 110%; in assay [6] it was 94.8%. For the same molecule, the growth in assay [7] was 106%; in assay [8] it was 106%; in assay [9], 91%; in assay [10], 74%; in assay [11], 71.4%; in [12] it was 82.2%. Moreover, the growth is 106% in assay [19]; 96.4% in [14]; 99.4% in assay [15]; 82.7% in assay [16]; 71.2% in assay [17]; 97.3% in [18].
With `Cc1ccc(-c2nc(-c3cn(C)c4ncccc34)cs2)cc1`, the growth in assay [1] was -56.4% [100 µM] (active); in [2] it was 10.3% [100 µM]; in assay [3], -40% [100 µM] (active); in assay [4], -14.6% [100 µM] (active); in assay [5], -37.8% [100 µM] (active); in [6], 2.72% [100 µM] (active). Further, the growth was -42.2% [100 µM] (active) in [7]; -79% [100 µM] (active) in assay [8]; -7.24% [100 µM] (active) in assay [9]; -63.7% [100 µM] (active) in assay [10]; -18% [100 µM] (active) in assay [11]; -68.1% [100 µM] (active) in assay [12]. In addition, the growth was -21.1% [100 µM] (active) in [13]; -7.83% [100 µM] (active) in assay [19]; -84.9% [100 µM] (active) in [15]; -50.3% [100 µM] (active) in assay [16]; -41% [100 µM] (active) in [17]; -19.7% [100 µM] (active) in [18].
As to `[2H]C([2H])([2H])Oc1ccc(F)cc1/C=C/C(=O)/C=C(O)/C=C/c1cc(F)ccc1OC([2H])([2H])[2H]`, the growth in [1] was 95.3%; in assay [2], 84%; in assay [3] it was 104%; in [4], 108%; in assay [5], 103%; in assay [6], 89.8%. For the same molecule, the growth in [7] was 103%; in assay [8] it was 107%; in [9], 89.6%; in assay [10] it was 85.1%; in assay [11], 79.9%; in assay [12] it was 98.8%. Besides, the growth in assay [13] was 91.8%; in [19], 76.8%; in assay [14], 93.1%; in [15], 92.8%; in assay [16] it was 80.6%; in [17], 85.1%. Besides, in assay [18], the growth is 116%.

The values above are taken from PubChem BioAssay (NCI).
